The campaign covered roughly 1,100 compounds. About 760 (69%) were called active. How the calls were made is not given here. The set was probably picked from earlier hits. The list shows a part of the results.
Experiment: M. tuberculosis growth inhibition, HTS (AID 1259417);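 further: bacteria grown with compound for 5 days at 37 °C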
Settings: stronger effect = higher value, concentration not given here
[1] = M. tuberculosis DsRed fluorescence growth inhibition
[2] = M. tuberculosis growth inhibition

In the case of `CCC(C)NCCOc1ccc(C(C)(C)c2ccccc2)cc1` (stereo not given), the inhibition [1] is reported as 98% (active) and the inhibition [2] is reported as 94.4%.

For `CC1CCN(C(=O)COC(=O)c2cc3ccccc3cc2O)CC1`, the inhibition [1] was 75.2% (active) and the inhibition [2] was 96%.

For `CC(C)(C)c1ccc(C(=O)Nc2nc3ccccc3[nH]2)cc1`, the inhibition [1] was 65.8% (active) and the inhibition [2] was 86.5%.

For `O=C(NCc1cccs1)c1cc2n(n1)C(C(F)(F)F)CC(c1ccc3c(c1)OCO3)N2` (stereo not given), the inhibition [1] was 2.08% (inactive) and the inhibition [2] was -5.24%.

For `CCOC(=O)C(C)Sc1ncnc2c1nnn2Cc1ccc(F)cc1` (stereo not given), the inhibition [1] was 2.2% (inactive) and the inhibition [2] was 19%.

With `O=C(CNCCN1CCOCC1)Nc1sc2c(c1C(=O)Nc1ccccc1)CCC2` the inhibition [1] was 100% (active) and the inhibition [2] was 100%.

For `Cc1cc(C)cc(COc2ccc3c(C)c(CCC(=O)O)c(=O)oc3c2C)c1`, the inhibition [1] was 13.5% (inactive) and the inhibition [2] was -13.6%.

For `COC(=O)COc1ccc(NC(=O)COc2ccc(C)cc2C)cc1`, the inhibition [1] was 99.4% (active) and the inhibition [2] was 99.7%.

In the case of `Cc1ccc(-c2[nH]c3ccccc3c2SCCNC(=O)c2cc3ccccc3oc2=O)cc1`, the inhibition [1] is reported as -0.558% (inactive) and the inhibition [2] is reported as -17.6%.

In the case of `Cc1cc(N2CCCCC2)nc2ccc(NC(=O)c3ccc(Br)o3)cc12`, the inhibition [1] is reported as 0.712% (inactive) and the inhibition [2] is reported as -27.2%.

In the case of `Cc1oc2c(c1C(=O)Nc1cccc3ccccc13)CCCC2`, the inhibition [1] is reported as 13.4% (inactive) and the inhibition [2] is reported as 21.7%.

With `CCOc1cccc(N2C(=O)CC(SC(N)=NN=C(C)c3ccc(Cl)s3)C2=O)c1` (stereo not given) the inhibition [1] was 6.46% (inactive) and the inhibition [2] was -10.4%.

For `N#Cc1ccc(NC(=O)CSc2ccc(Br)cc2)cc1`, the inhibition [1] was 8.52% (active) and the inhibition [2] was 46.8%.

With `COc1ccc(NC(=O)CC23CC4CC(CC(C4)C2)C3)cc1Cl` the inhibition [1] was 97.4% (active) and the inhibition [2] was 86.9%.

With `COc1ccc(C)c2sc(N(CCCn3ccnc3)C(=O)c3cccs3)nc12` the inhibition [1] was 51.2% (active) and the inhibition [2] was 44.6%.

In the case of `CC(C)(C)C(=O)Nc1nnc(-c2cc(Cl)ccc2Cl)o1`, the inhibition [1] is reported as 80.9% (active) and the inhibition [2] is reported as 86.9%.

In the case of `COC(=O)CSc1nnc(-c2ccc(OC)cc2OC)o1`, the inhibition [1] is reported as 85.8% (active) and the inhibition [2] is reported as 94.2%.

For `CCC(C)(C)c1ccc(OCCCn2ccnc2)cc1`, the inhibition [1] was 100% (active) and the inhibition [2] was 99.6%.

In the case of `CCCn1nnc(NC(=O)COc2ccc(C3CCCCC3)cc2)n1`, the inhibition [1] is reported as 26.3% (active) and the inhibition [2] is reported as 72.9%.

In the case of `O=C(OCC#CCSc1nnc(-c2ccccc2)o1)c1ccco1`, the inhibition [1] is reported as 44% (active) and the inhibition [2] is reported as 10.3%.

In the case of `CN(c1ccccc1)c1nc(N2CCCC2)nc(-n2ccnc2)n1`, the inhibition [1] is reported as 57.3% (active) and the inhibition [2] is reported as 34.7%.

For `O=C(C=Cc1ccccc1)Nc1nnc(-c2ccc3c(c2)CCCC3)o1`, the inhibition [1] was 8.27% (inactive) and the inhibition [2] was 19.3%.

In the case of `O=c1oc(-c2ccccc2Br)nc2sc3c(c12)CCCC3`, the inhibition [1] is reported as 99.7% (active) and the inhibition [2] is reported as 98.6%.

For `COc1cccc(NC(=O)c2c(NC(=O)c3cccnc3)sc3c2CCC3)c1`, the inhibition [1] was 92.4% (active) and the inhibition [2] was 95.5%.

For `Cc1ccc(C(C)C)c(OCCCCn2ccnc2)c1`, the inhibition [1] was 98.9% (active) and the inhibition [2] was 100%.

For `CN1CCN(c2cc(-c3ccccc3)nc3c(C(F)(F)F)cccc23)CC1`, the inhibition [1] was 93% (active) and the inhibition [2] was 71%.

With `Cc1ccc(-c2csc(-c3ccc(O)cc3)n2)cc1` the inhibition [1] was 3.54% (inactive) and the inhibition [2] was 28.7%.

In the case of `CCOC(=O)CSc1n[nH]c(-c2ccc(Cl)cc2)n1`, the inhibition [1] is reported as 17.9% (active) and the inhibition [2] is reported as 58%.

For `Cc1ccc(C(=O)Nc2sc(C)c(C)c2C(N)=O)cc1I`, the inhibition [1] was 3.89% (inactive) and the inhibition [2] was -13.1%.

In the case of `CCc1cc(C(=O)OC)c(NC(=S)NCc2ccc(Cl)c(Cl)c2)s1`, the inhibition [1] is reported as 96.8% (active) and the inhibition [2] is reported as 88.4%.

In the case of `COc1ccc(OC)c(NC(=O)c2cc3cc(Br)ccc3oc2=O)c1`, the inhibition [1] is reported as 9.39% (active) and the inhibition [2] is reported as 46.5%.

With `CCOc1ccc(NC(=O)CSc2nnc(Cc3ccc(OC)cc3)o2)cc1` the inhibition [1] was 3.01% (inactive) and the inhibition [2] was 2.07%.

In the case of `CNc1nc(SC)nc2ccsc12`, the inhibition [1] is reported as 99.7% (active) and the inhibition [2] is reported as 98.9%.

In the case of `O=c1cc(Cc2ccccc2)nc2c(-c3ccccc3)c[nH]n12`, the inhibition [1] is reported as 93% (active) and the inhibition [2] is reported as 96.9%.

For `O=C(NCCSc1c(-c2ccccc2)[nH]c2ccccc12)c1cc2ccccc2oc1=O`, the inhibition [1] was -6.27% (inactive) and the inhibition [2] was -5.81%.

In the case of `Cc1cccc(N2CCN(C3=NC(=O)C(=C4CCCCC4)S3)CC2)c1`, the inhibition [1] is reported as 84.8% (active) and the inhibition [2] is reported as 77.9%.

With `Nc1c(C(=O)Nc2ccc(Br)cc2)sc2nc3c(c(-c4cccs4)c12)CCCC3` the inhibition [1] was 5.67% (inactive) and the inhibition [2] was -16.7%.

For `Cc1cc2ncn(CCOc3ccc(Cl)cc3)c2cc1C`, the inhibition [1] was 88.3% (active) and the inhibition [2] was 95.9%.

For `c1ccc(CCNc2nc3ccccc3[nH]2)cc1`, the inhibition [1] was 21.4% (active) and the inhibition [2] was 32.9%.

With `CC1=NN(c2nc3ccccc3s2)C(=O)C1Cc1cccc2ccccc12` (stereo not given) the inhibition [1] was -2.3% (inactive) and the inhibition [2] was 21.1%.

With `S=C(NCc1ccc(Cl)cc1)N1CCN(CC=Cc2ccccc2)CC1` the inhibition [1] was 5.55% (inactive) and the inhibition [2] was -11%.

With `CC1Cc2cc(-c3nn(-c4ccccc4)cc3C=C3SC(=S)NC3=O)ccc2O1` (stereo not given) the inhibition [1] was 27% (active) and the inhibition [2] was 38.2%.

In the case of `FC(F)(F)c1cccc(-n2cc(-c3ccccc3)c3c(NCc4cccnc4)ncnc32)c1`, the inhibition [1] is reported as 4.11% (inactive) and the inhibition [2] is reported as -14%.

In the case of `CCCCSc1ccc(NCCC(=O)c2ccco2)cc1`, the inhibition [1] is reported as 29.9% (active) and the inhibition [2] is reported as 60.7%.

For `Cc1ccc(-c2csc3ncn(C(C)C(=O)OCc4ccccc4Cl)c(=O)c23)cc1` (stereo not given), the inhibition [1] was -5.81% (inactive) and the inhibition [2] was 4.87%.

With `COc1ccc(Cc2nnc(SCC(=O)NCCc3ccccc3)o2)cc1` the inhibition [1] was 98% (active) and the inhibition [2] was 96.2%.

With `Clc1ccc(OCCCn2ccnc2)cc1Cl` the inhibition [1] was 98.6% (active) and the inhibition [2] was 99.3%.

In the case of `Clc1ccc(OCCCCCn2ccnc2)c(Cl)c1`, the inhibition [1] is reported as 100% (active) and the inhibition [2] is reported as 99.3%.

In the case of `CCC1CCCCN1C(=O)COC(=O)c1cc2ccccc2cc1O` (stereo not given), the inhibition [1] is reported as 37.8% (active) and the inhibition [2] is reported as 89%.

With `CCC(Sc1nc2ccccc2o1)C(=O)Nc1nnc(C)s1` (stereo not given) the inhibition [1] was 92.7% (active) and the inhibition [2] was 96.2%.

With `COC(=O)CSc1nc(-c2ccccc2)c2c(c1C#N)CCCC2` the inhibition [1] was -3.83% (inactive) and the inhibition [2] was -16.2%.

With `NNC(=O)c1ccc(-c2ccccc2Cl)o1` the inhibition [1] was -6.57% (inactive) and the inhibition [2] was 6.08%.

In the case of `Cc1c(Cl)ccc2sc(N(CCCn3ccnc3)C(=O)C=Cc3cccs3)nc12`, the inhibition [1] is reported as 99.5% (active) and the inhibition [2] is reported as 99.5%.

With `O=c1c2ccccc2nc(C=Cc2ccc([N+](=O)[O-])o2)n1-c1cccc(O)c1` the inhibition [1] was 6.18% (inactive) and the inhibition [2] was -1.52%.

For `CCOc1ccc(-c2nnc(SCC(=O)Nc3cc(C)on3)o2)cc1`, the inhibition [1] was -1.63% (active) and the inhibition [2] was 32.7%.
